Experimental data reported in PubChem BioAssay (NCATS).
Records with an inconclusive call do not appear. Some compounds were tested as several samples or in several runs, with calls that do not always agree. Active and inactive are the calls of the source. The call rests on the fitted dose curve; in most records, active means well fitted cell-killing curve with a large enough effect; inconclusive means small, poorly fitted or top-dose-only effect, or effect the other way; inactive means flat fitted curve, though single readings scatter.

The compounds below were run on Tov-21-G (assay: Primary qHTS to identify gynecologic anti-cancer compounds using libraries of approved drugs and bioactive compounds (AID 1345084; further: nearly all actives have a fitted effect of over 55% in size)). Conditions: Gynecologic cancer cell panel viability, ATPlite luminescence, 48 h; series mostly up to 57.5 µM; activity change, negative = cytotoxicity: at the top concentration.
In short: (§1)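 Luminescence from the ATPlite ATP-monitoring reagent indicates viable cell number; lower signal means cytotoxicity. Cells received compound 16 h after seeding and were exposed for 48 h across five concentrations.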
On the % scale 0 is the no-effect control and ±100 the full control effect; potency means the concentration at half of the fitted maximal effect.

Compound	Potency	activity change, negative = cytotoxicity
COc1ccc(Cl)cc1C(=O)NCCc1ccc(S(=O)(=O)NC(=O)NC2CCCCC2)cc1	inactive	–
COc1ccc2cc1Oc1cc3c(cc1OC)CC[N+](C)(C)[C@H]3Cc1ccc(cc1)Oc1c(OC)c(OC)cc3c1[C@@H](C2)[N+](C)(C)CC3	–	1.57% (inactive)
CC[C@@]1(c2ccccc2)NC(=O)N(C)C1=O	–	-1.06% (inactive)
O=C1O[C@H]([C@@H](O)CO)C(O)=C1O	–	6.87% (inactive)
Cc1cccc(Nc2cc(Cl)nc(SCC(=O)O)n2)c1C	inactive	–
Cc1cc2nc3c(=O)[nH]c(=O)nc-3n(C[C@H](O)[C@H](O)[C@H](O)CO)c2cc1C	–	-1.82% [at 25.3 µM] (inactive)
C[C@@H]1CC[C@@]2(OC1)O[C@H]1C[C@H]3[C@@H]4CC[C@H]5C[C@@H](O)CC[C@]5(C)[C@H]4CC(=O)[C@]3(C)[C@H]1[C@@H]2C	–	5.68% [at 6.55 µM] (inactive)
O=c1cc[nH]c(=S)[nH]1	–	-1.1% (inactive)
COc1cc(C)c(Cc2cnc(N)nc2N)cc1OC	–	7.34% (inactive)
CCCOC(=O)c1ccccc1	–	7.64% (inactive)
CC(CN(C)C)CN1c2ccccc2CCc2ccccc21 (stereo not drawn)	–	-0.705% (inactive)
CN1[C@@H]2CC[C@H]1CC(OC(=O)C(O)c1ccccc1)C2 (stereo partly drawn)	–	7.9% (inactive)
C[C@@H](O)[C@H](N)C(=O)O	–	-11.4% [at 25.3 µM] (inactive)
NC(=O)N/N=C/c1ccc([N+](=O)[O-])o1	39.8 µM (active) and inactive	–
CC(C)(O)c1ccccc1CC[C@@H](SCC1(CC(=O)O)CC1)c1cccc(/C=C/c2ccc3ccc(Cl)cc3n2)c1	inactive	–
CC(CN1c2ccccc2Sc2ccccc21)N(C)C (stereo not drawn)	–	-1.82% (inactive)
Cc1ncc(COP(=O)(O)O)c(C=O)c1O	–	-0.185% (inactive)
O=C1NC(=O)[C@@]2(CCOc3ccc(F)cc32)N1	–	-2.42% (inactive)
Cc1c(O)cccc1C(=O)N[C@@H](CSc1ccccc1)[C@H](O)CN1C[C@H]2CCCC[C@H]2C[C@H]1C(=O)NC(C)(C)C	–	8.35% (inactive)
CCN(CC)C(=O)Nc1ccc(OCC(O)CNC(C)(C)C)c(C(C)=O)c1 (stereo not drawn)	inactive	–

Compound	Potency	activity change, negative = cytotoxicity
O=C(O)COc1nn(Cc2ccccc2)c2ccccc12	–	-2.47% (inactive)
C[C@@H]1C[C@H]2[C@@H]3C[C@H](F)C4=CC(=O)C=C[C@]4(C)[C@@]3(F)[C@@H](O)C[C@]2(C)[C@@]1(O)C(=O)CO	–	0.595% (inactive)
Nc1ccc(S(=O)(=O)Nc2ccccc2)cc1	–	-3.12% (inactive)
C[C@H](NC(CCc1ccccc1)C(=O)O)C(=O)N1CCC[C@H]1C(=O)O (stereo partly drawn)	–	-3.93% (inactive)
O=C1NS(=O)(=O)c2ccccc21	–	0.75% (inactive)
CCCCc1ncc(/C=C(\Cc2cccs2)C(=O)O)n1Cc1ccc(C(=O)O)cc1	inactive	–
OCC(CO)N[C@H]1C[C@](O)(CO)[C@@H](O)[C@H](O)[C@H]1O	–	-0.121% (inactive)
CNC(=O)Oc1ccc2c(c1)[C@]1(C)CCN(C)[C@@H]1N2C	inactive	–
NS(=O)(=O)c1cc2c(cc1Cl)NC(CSCc1ccccc1)=NS2(=O)=O	–	7.55% (inactive)
CCN(CC)C(C)CN1c2ccccc2Sc2ccccc21 (stereo not drawn)	–	0.0965% (inactive)
O=C(O)CC(O)C(=O)O (stereo not drawn)	–	4.81% (inactive)
O=C(O)[C@@H]1CSCN1	–	-9.5% (inactive)
Nc1ccc(S(=O)(=O)Nc2nccs2)cc1	inactive	–
CC(C(O)c1ccc(O)cc1)N1CCC(Cc2ccccc2)CC1 (stereo not drawn)	inactive	–
CN(C)CCOC(C)(c1ccccc1)c1ccccn1 (stereo not drawn)	–	7.11% (inactive)
CC(O)COc1ccccc1 (stereo not drawn)	–	15.4% (inactive)
Cc1cccc(C)c1NC(=O)CN(CC(=O)O)CC(=O)O	–	9.15% (inactive)
CN(C)CCN(Cc1ccccc1)c1ccccn1	–	-8.53% (inactive)
COc1ccc2[nH]c(S(=O)Cc3ncc(C)c(OC)c3C)nc2n1 (stereo not drawn)	inactive	–

These compounds were tested on Tov112D in the same assay as above. Conditions: Gynecologic cancer cell panel viability, ATPlite luminescence, 48 h; series mostly up to 57.5 µM; activity change, negative = cytotoxicity: at the top concentration.
In short: as §1

Compound	Potency	activity change, negative = cytotoxicity
COc1ccc(Cl)cc1C(=O)NCCc1ccc(S(=O)(=O)NC(=O)NC2CCCCC2)cc1	inactive	–
COc1ccc2cc1Oc1cc3c(cc1OC)CC[N+](C)(C)[C@H]3Cc1ccc(cc1)Oc1c(OC)c(OC)cc3c1[C@@H](C2)[N+](C)(C)CC3	–	-0.968% (inactive)
CC[C@@]1(c2ccccc2)NC(=O)N(C)C1=O	–	5.33% (inactive)
O=C1O[C@H]([C@@H](O)CO)C(O)=C1O	–	3.69% (inactive)
Cc1cccc(Nc2cc(Cl)nc(SCC(=O)O)n2)c1C	inactive	–
Cc1cc2nc3c(=O)[nH]c(=O)nc-3n(C[C@H](O)[C@H](O)[C@H](O)CO)c2cc1C	–	2.16% [at 25.3 µM] (inactive)
C[C@@H]1CC[C@@]2(OC1)O[C@H]1C[C@H]3[C@@H]4CC[C@H]5C[C@@H](O)CC[C@]5(C)[C@H]4CC(=O)[C@]3(C)[C@H]1[C@@H]2C	–	10.1% [at 6.55 µM] (inactive)
O=c1cc[nH]c(=S)[nH]1	–	2.34% (inactive)
COc1cc(C)c(Cc2cnc(N)nc2N)cc1OC	–	6.87% (inactive)
CCCOC(=O)c1ccccc1	–	6.93% (inactive)
CC(CN(C)C)CN1c2ccccc2CCc2ccccc21 (stereo not drawn)	–	-6.33% (inactive)
CN1[C@@H]2CC[C@H]1CC(OC(=O)C(O)c1ccccc1)C2 (stereo partly drawn)	–	-0.109% (inactive)
C[C@@H](O)[C@H](N)C(=O)O	–	0.98% [at 25.3 µM] (inactive)
NC(=O)N/N=C/c1ccc([N+](=O)[O-])o1	–	4.73% (inactive)
CC(C)(O)c1ccccc1CC[C@@H](SCC1(CC(=O)O)CC1)c1cccc(/C=C/c2ccc3ccc(Cl)cc3n2)c1	inactive	–
CC(CN1c2ccccc2Sc2ccccc21)N(C)C (stereo not drawn)	–	-25.7% (inactive)
Cc1ncc(COP(=O)(O)O)c(C=O)c1O	–	1.97% (inactive)
O=C1NC(=O)[C@@]2(CCOc3ccc(F)cc32)N1	–	12.6% (inactive)
Cc1c(O)cccc1C(=O)N[C@@H](CSc1ccccc1)[C@H](O)CN1C[C@H]2CCCC[C@H]2C[C@H]1C(=O)NC(C)(C)C	–	-5.71% (inactive)
CCN(CC)C(=O)Nc1ccc(OCC(O)CNC(C)(C)C)c(C(C)=O)c1 (stereo not drawn)	inactive	–

Compound	Potency	activity change, negative = cytotoxicity
O=C(O)COc1nn(Cc2ccccc2)c2ccccc12	–	-3.8% (inactive)
C[C@@H]1C[C@H]2[C@@H]3C[C@H](F)C4=CC(=O)C=C[C@]4(C)[C@@]3(F)[C@@H](O)C[C@]2(C)[C@@]1(O)C(=O)CO	inactive	–
Nc1ccc(S(=O)(=O)Nc2ccccc2)cc1	–	3.76% (inactive)
C[C@H](NC(CCc1ccccc1)C(=O)O)C(=O)N1CCC[C@H]1C(=O)O (stereo partly drawn)	–	11.4% (inactive)
O=C1NS(=O)(=O)c2ccccc21	–	2.64% (inactive)
CCCCc1ncc(/C=C(\Cc2cccs2)C(=O)O)n1Cc1ccc(C(=O)O)cc1	inactive	–
OCC(CO)N[C@H]1C[C@](O)(CO)[C@@H](O)[C@H](O)[C@H]1O	–	0.0747% (inactive)
CNC(=O)Oc1ccc2c(c1)[C@]1(C)CCN(C)[C@@H]1N2C	inactive	–
NS(=O)(=O)c1cc2c(cc1Cl)NC(CSCc1ccccc1)=NS2(=O)=O	–	-1.27% (inactive)
CCN(CC)C(C)CN1c2ccccc2Sc2ccccc21 (stereo not drawn)	–	6.39% (inactive)
O=C(O)CC(O)C(=O)O (stereo not drawn)	–	-9.03% (inactive)
O=C(O)[C@@H]1CSCN1	–	-2.21% (inactive)
Nc1ccc(S(=O)(=O)Nc2nccs2)cc1	inactive	–
CC(C(O)c1ccc(O)cc1)N1CCC(Cc2ccccc2)CC1 (stereo not drawn)	inactive	–
CN(C)CCOC(C)(c1ccccc1)c1ccccn1 (stereo not drawn)	–	-4.35% (inactive)
CC(O)COc1ccccc1 (stereo not drawn)	–	6.53% (inactive)
Cc1cccc(C)c1NC(=O)CN(CC(=O)O)CC(=O)O	–	1.69% (inactive)
CN(C)CCN(Cc1ccccc1)c1ccccn1	–	-13.7% (inactive)
COc1ccc2[nH]c(S(=O)Cc3ncc(C)c(OC)c3C)nc2n1 (stereo not drawn)	inactive	–
